Values joined by “and” are separate entries in the source; they are usually repeats but may differ in a detail not shown here. Equal values may be shown once. A number with no mark means an inactive call. Results filed as inconclusive are left out. Entries that show only a call come without a potency. Active and inactive are the calls of the source. Calls come from the whole dose curve.
Key:
[1] = molecular target: Acetylcholinesterase (Homo sapiens) (UniProt P22303); test: Acetylcholinesterase (AChE) small molecule antagonists: colormetric cell-based qHTS assay (AID 1347395); note: nearly all actives have a fitted effect of over 30% in size; note: potency is the fitted concentration of half-maximal effect
Summary of the method: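 Colorimetric read-out: DTNB detects thiocholine released when cellular AChE in SH-SY5Y cells hydrolyses acetylthiocholine. Cells attached overnight, received compound for 30 min at 37 C, then substrate mix for 90 min at 37 C.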

[2] = molecular target: Acetylcholinesterase (Homo sapiens) (UniProt P22303); test: Acetylcholinesterase (AChE) small molecule antagonists: enzyme-based qHTS assay (AID 1347397); conditions: Potency: AChE enzyme activity inhibition; outcome: AChE enzyme activity inhibition; note: nearly all actives have a fitted effect of over 55% in size; note: potency is the fitted concentration of half-maximal effect
Summary of the method: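 Tox21 library chemicals are tested in qHTS format against recombinant human AChE. The enzyme, dispensed at 50 mU/mL, sits with compound for 30 min at room temperature. A DTNB–acetylthiocholine cocktail follows, and colour is read after 10 min.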

[3] = molecular target: Acetylcholinesterase (Homo sapiens) (UniProt P22303); test: Acetylcholinesterase (AChE) small molecule antagonists: fluorescence cell-based qHTS assay (AID 1347398); conditions: Potency: AChE activity; outcome: AChE activity; note: nearly all actives have a fitted effect of over 50% in size; note: potency is the fitted concentration of half-maximal effect
Summary of the method: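 Cellular AChE inhibition: SH-SY5Y cells treated with test chemical for 30 min at 37 C, then acetylthiocholine hydrolysis followed over 40 min at room temperature via thiocholine-reactive Thiolite Green fluorescence (490/520 nm).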

[4] = molecular target: Acetylcholinesterase (Homo sapiens) (UniProt P22303); test: Acetylcholinesterase (AChE) small molecule antagonists: enzyme-based qHTS assay with human liver microsomes (AID 1347399); conditions: Potency: qHTS inhibition; outcome: qHTS inhibition; note: nearly all actives have a fitted effect of over 60% in size
Summary of the method: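 Recombinant human AChE (50 mU/mL in the enzyme mix) and human liver microsomes (0.25 mg/mL final) were preincubated with compound and NADPH (0.25 mg/mL final) for 30 min at 37 C. Acetylthiocholine/DTNB was then added; thiocholine was read colorimetrically after 10 min at room temperature.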

Acetylcholinesterase (Homo sapiens), sequence (P22303 whole entry, looked up): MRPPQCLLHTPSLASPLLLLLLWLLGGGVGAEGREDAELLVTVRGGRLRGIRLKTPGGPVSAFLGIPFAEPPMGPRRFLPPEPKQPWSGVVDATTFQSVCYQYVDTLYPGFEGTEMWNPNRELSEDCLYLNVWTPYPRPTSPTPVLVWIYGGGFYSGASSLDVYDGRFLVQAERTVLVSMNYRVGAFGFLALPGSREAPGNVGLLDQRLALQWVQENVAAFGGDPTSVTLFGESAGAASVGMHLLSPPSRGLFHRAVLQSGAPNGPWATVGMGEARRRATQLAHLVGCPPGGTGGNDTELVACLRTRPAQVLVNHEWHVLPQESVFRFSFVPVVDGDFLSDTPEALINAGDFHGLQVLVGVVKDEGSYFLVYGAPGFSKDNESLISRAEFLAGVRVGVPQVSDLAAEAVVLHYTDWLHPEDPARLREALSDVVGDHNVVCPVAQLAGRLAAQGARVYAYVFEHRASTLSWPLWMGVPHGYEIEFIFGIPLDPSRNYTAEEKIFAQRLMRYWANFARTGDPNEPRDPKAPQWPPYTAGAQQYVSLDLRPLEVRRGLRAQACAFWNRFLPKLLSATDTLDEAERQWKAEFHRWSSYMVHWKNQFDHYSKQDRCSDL

Row | SMILES | Potency [1] | Potency [2] | Potency [3] | Potency [4] | activity, negative = inhibition [1] | activity change, negative = inhibition [2] | activity change, negative = inhibition [3] | activity change, negative = inhibition [4]
1 | O=c1[nH]cnc2c1ncn2[C@@H]1O[C@H](CO)[C@@H](O)[C@H]1O | inactive | inactive | inactive | inactive |  |  |  | 
2 | CCCCCCC(O)CCOC(C)=O (stereo not given) | inactive | inactive | inactive | inactive |  |  |  | 
3 | CC(C)[C@H](N)C(=O)OCCOCn1cnc2c(=O)[nH]c(N)nc21 | inactive | inactive | inactive | inactive |  |  |  | 
4 | O=C(c1ccccc1)c1cccc(O)c1 | inactive | inactive | inactive | inactive |  |  |  | 
5 | CCCCOCCO | inactive | inactive | inactive | inactive |  |  |  | 
6 | CCOc1c(N2CCOCC2)cnn(C)c1=O | inactive | inactive | inactive | inactive |  |  |  | 
7 | CCNCCO | inactive | inactive | inactive | inactive |  |  |  | 
8 | c1ccc(CCCc2ccncc2)cc1 | inactive | inactive | inactive | inactive |  |  |  | 
9 | Cc1cc(OCCOCC[N+](C)(C)Cc2ccccc2)ccc1C(C)(C)CC(C)(C)C | 39.7 µM (active) and 17.4 µM (active) | 56.1 µM (active) and 30.9 µM (active) | 14.1 µM (active) and 8.71 µM (active) | inactive |  |  |  | 
10 | CCCCN(CCO)CCO | inactive | inactive | inactive | inactive |  |  |  | 
11 | NC(=S)Nc1cccc2ccccc12 |  |  |  |  | -0.35% [at 10.5 µM] | -0.679% [at 10.5 µM] | -3.97% [at 10.5 µM] | 0.729% [at 10.5 µM]
12 | CC/C=C\CC/C=C/C(OCC)OCC | inactive | inactive | inactive | inactive |  |  |  | 
13 | Cc1ccc(C(C)(C)C)cc1 | inactive | inactive | inactive | inactive |  |  |  | 
14 | CC1(C)S[C@@H]2[C@H](NC(=O)Cc3ccccc3)C(=O)N2[C@H]1C(=O)O (tested in a mixture with another compound) | inactive | inactive | inactive | inactive |  |  |  | 
15 | c1cnccn1 | inactive | inactive | inactive | inactive |  |  |  | 
16 | C=CCCCCCC | inactive | inactive | inactive | inactive |  |  |  | 
17 | O=Cc1ccccc1C=O | inactive | inactive | inactive | inactive |  |  |  | 
18 | CCCCCCCCCCCCCCCC(=O)OC(C)C | inactive | inactive | inactive | inactive |  |  |  | 
19 | Cc1ccccc1OCC(O)CO (stereo not given) | inactive | inactive | inactive | inactive |  |  |  | 
20 | CCN(Cc1cccc(S(=O)(=O)O)c1)c1ccc(C(=C2C=CC(=[N+](CC)Cc3cccc(S(=O)(=O)O)c3)C=C2)c2ccccc2S(=O)(=O)[O-])cc1 | inactive | inactive | inactive | inactive |  |  |  | 

Row | SMILES | Potency [1] | Potency [2] | Potency [3] | Potency [4] | activity, negative = inhibition [1] | activity change, negative = inhibition [2] | activity change, negative = inhibition [3] | activity change, negative = inhibition [4]
21 | CC1(C)C2=CCCC(C)(C)[C@]23CC[C@H]1C3 | inactive | inactive | inactive | inactive |  |  |  | 
22 | COc1cc(C(=S)N2CCOCC2)cc(OC)c1OC | inactive | inactive | inactive | inactive |  |  |  | 
23 | C=C[Si](C)(C)Cl |  |  |  |  | 1.82% [at 10.5 µM] | 0.136% [at 10.5 µM] | -9.61% [at 10.5 µM] | -5.99% [at 10.5 µM]
24 | CCOC(=O)c1cccnc1 | inactive | inactive | inactive | inactive |  |  |  | 
25 | CC(O)CN (stereo not given) | inactive | inactive | inactive | inactive |  |  |  | 
26 | O=C(O)c1snc(Cl)c1Cl | inactive | inactive | inactive | inactive |  |  |  | 
27 | CCN(CCCc1ccccc1)CCCc1ccccc1 | inactive | inactive | inactive | inactive |  |  |  | 
28 | O=C1c2c(O)ccc(Nc3ccc(CCO)cc3)c2C(=O)c2c([N+](=O)[O-])ccc(O)c21 | 8.94 µM (active) | 20 µM (active) | 11.2 µM (active) | inactive |  |  |  | 
29 | CC(=O)Nc1ccn(C2COC(COC(=O)c3ccccc3)O2)c(=O)n1 (stereo not given) | inactive | inactive | inactive | inactive |  |  |  | 
30 | Oc1c(Cl)cc(Cl)c(Cl)c1Cl | inactive | inactive | inactive | inactive |  |  |  | 
31 | CCCNC(C)C(=O)Nc1ccccc1C (stereo not given) | inactive | inactive | inactive | inactive |  |  |  | 
32 | CC/C=C\C#N | inactive | inactive | inactive | inactive |  |  |  | 
33 | Cc1cc(S(=O)(=O)O)c(N)cc1Cl | inactive | inactive | inactive | inactive |  |  |  | 
34 | COCCCOc1cc(C[C@@H](C[C@H](N)[C@@H](O)C[C@H](C(=O)NCC(C)(C)C(N)=O)C(C)C)C(C)C)ccc1OC | inactive | inactive | inactive | inactive |  |  |  | 
35 | Cc1ccc(S(=O)(=O)NC(=O)NN2CCCCCC2)cc1 | inactive | inactive | inactive | inactive |  |  |  | 
36 | CC1=NN(c2ccc(S(=O)(=O)O)cc2)C(=O)C1 | inactive | inactive | inactive | inactive |  |  |  | 
37 | Oc1ccc2c(c1)-c1ccccc1C2 | inactive | inactive | inactive | inactive |  |  |  | 
38 | CC(=O)c1ccc2c(c1)N(CCCN(C)C)c1ccccc1S2 | inactive | inactive | inactive | inactive |  |  |  | 
39 | O=C1CCCC(=O)O1 | inactive | inactive | inactive | inactive |  |  |  | 
40 | CCCCOC(O)CC (stereo not given) | inactive | inactive | inactive | inactive |  |  |  | 

Row | SMILES | Potency [1] | Potency [2] | Potency [3] | Potency [4] | activity, negative = inhibition [1] | activity change, negative = inhibition [2] | activity change, negative = inhibition [3] | activity change, negative = inhibition [4]
41 | CC(=O)Nc1c(I)cc(I)c(C(=O)O)c1I | inactive | inactive | inactive | inactive |  |  |  | 
42 | C=C1CC[C@H](O)C/C1=C\C=C1/CCC[C@]2(C)[C@@H]([C@H](C)CCCC(C)C)CC[C@@H]12 | inactive | inactive | inactive | inactive |  |  |  | 
43 | CSc1ccc(C=O)cc1 | inactive | inactive | inactive | inactive |  |  |  | 
44 | CC(C)(c1ccccc1)c1ccc(Nc2ccc(C(C)(C)c3ccccc3)cc2)cc1 | inactive | inactive | inactive | inactive |  |  |  | 
45 | O=C(Nc1ccc2c(c1)Cc1ccccc1-2)C(F)(F)F | inactive | inactive | inactive | inactive |  |  |  | 
46 | CCNC(=S)NCC | inactive | inactive | inactive | inactive |  |  |  | 
47 | NCCCCCCN | inactive | inactive | inactive | inactive |  |  |  | 
48 | C=CC(=O)OCC(O)COc1ccccc1 (stereo not given) | inactive | inactive | inactive | inactive |  |  |  | 
49 | Clc1cc(Cl)nc(Cl)n1 | inactive | inactive | inactive | inactive |  |  |  | 
50 | CCCCNc1ccc(NCCCC)c2c1C(=O)c1ccccc1C2=O |  |  |  |  | -1.89% [at 23.6 µM] | -0.954% [at 23.6 µM] | 1.62% [at 23.8 µM] | -2.27% [at 23.6 µM]
51 | [Cl][Sc]([Cl])[Cl] | inactive | inactive | inactive | inactive |  |  |  | 
52 | CCN(CC)C(=O)c1ccc(O)c(OC)c1 | inactive | inactive | inactive | inactive |  |  |  | 
53 | NS(=O)(=O)c1ccc(C(=O)O)cc1 | inactive | inactive | inactive | inactive |  |  |  | 
54 | CC1(C)CC(N)CC(C)(CN)C1 (stereo not given) | inactive | inactive | inactive | inactive |  |  |  | 
55 | [O]=[Bi] |  |  |  |  | 1.07% [at 10.5 µM] | 2.59% [at 10.5 µM] | 3.63% [at 10.5 µM] | -4.69% [at 10.5 µM]
56 | CCC(C)Nc1ccc(NC(C)CC)cc1 (stereo not given) | inactive | inactive | 40.7 µM (active) | inactive |  |  |  | 
57 | CCCCN(CCCC)CCCC | inactive | inactive | inactive | inactive |  |  |  | 
58 | CN(C)C=O | inactive | inactive | inactive | inactive |  |  |  | 
59 | CN1C(=O)CC(C)(c2ccccc2)C1=O (stereo not given) | inactive | inactive | inactive | inactive |  |  |  | 
60 | COc1cc2[nH]c(=O)[nH]c(=O)c2cc1OC | inactive | inactive | inactive | inactive |  |  |  | 

— PubChem BioAssay (Tox21)
